Compounds with a hit are over-represented: about 0.84% of the library has one in this group of screens.
SRC1 TRFRET art: TR-FRET detection interference compounds, primary screen, artefact control for PPARgamma SRC-1 recruitment agonists, biochemical, TR-FRET emission ratio; TR-FRET detection artefact counter-screen; stronger effect = higher value; TR-FRET ratio at 8 µM; hit rate 0.34% among 99,000; AID 1051, 2008; in the data active means TR-FRET ratio above about 2300
PPARg SRC1 recr: PPARgamma agonists recruiting SRC-1 coactivator, primary screen, biochemical; PPARgamma-SRC-1 coactivator recruitment biochemical assay; activation, % at 8 µM; hit rate 0.41% among 200,000; in the data active means activation above about 19%;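 further: 0% = DMSO and 100% = reference agonist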
SRC2 TRFRET art: TR-FRET signal artefacts, primary screen, artefact control for PPARgamma SRC-2 agonist project, biochemical; TR-FRET artefact counter-screen; stronger effect = higher value; TR-FRET ratio at 8 µM; hit rate 0.4% among 200,000; AID 1049, 2008
PPARg SRC3 recr: PPARgamma agonists recruiting SRC-3 coactivator, primary screen, biochemical | Peroxisome proliferator-activated receptor gamma (Homo sapiens), P37231 | biochemical PPARgamma/SRC-3 coactivator recruitment assay | activation, % at 8 µM | hit rate 0.26% among 200,000 | AID 731, 2007; in the data active means activation above about 23%;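 further: 0% = DMSO and 100% = reference agonist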
PPARg SRC2 recr: agonists of PPARg-SRC-2 recruitment, primary screen, biochemical, HTS | AID 1032, 2008 | Peroxisome proliferator-activated receptor gamma (Homo sapiens), P37231 | PPARgamma LBD-SRC-2 recruitment | activation, % at 8 µM | hit rate 0.34% among 200,000; in the data active means activation above about 22%;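 further: 0% = vehicle and 100% = reference agonist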
SRC3 TRFRET art: TR-FRET detection interference compounds, artefact control for PPARgamma SRC-3 recruitment agonists, biochemical, TR-FRET ratio; TR-FRET artefact counter-screen, PPARgamma/SRC-3 format; stronger effect = higher value; TR-FRET ratio at 8 µM; hit rate 0.39% among 99,000
PPARg SRC2 conf: agonists of PPARgamma SRC-2 coactivator recruitment, confirmation, biochemical, HTS; AID 1297, 2008; shares compounds with PPARg SRC3 recr; activation, % at 8 µM; hit rate 52% among 790; biochemical SRC-2 recruitment by PPARgamma; in the data active means activation above about 22%;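 further: 0% = vehicle alone and 100% = reference agonist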
PPARg SRC1 conf: PPARgamma agonists recruiting SRC-1 coactivator, confirmation, biochemical | shares compounds with PPARg SRC3 recr | PPARgamma–SRC-1 coactivator recruitment biochemical assay | activation, % at 8 µM | hit rate 43% among 790 | AID 1300, 2008; in the data active means activation above about 20%;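 further: 0% = vehicle wells and 100% = reference agonist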
PPARg SRC3 ag: PPARgamma-driven SRC-3 coactivator recruitment agonists, confirmation, biochemical | shares compounds with PPARg SRC3 recr | biochemical PPARgamma-SRC-3 coactivator recruitment, agonist mode | activation, % at 8 µM | hit rate 29% among 790; in the data active means activation above about 24%;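 further: 0% = vehicle wells and 100% = reference agonist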
Starred values were filed as active, the others as inactive; . = no result shown. Unless noted, no stated cut-off is given here; in the data, active means TR-FRET ratio above about 2000; inactive means the rest.

SMILES	SRC1 TRFRET art	PPARg SRC1 recr	SRC2 TRFRET art	PPARg SRC3 recr	PPARg SRC2 recr	SRC3 TRFRET art	PPARg SRC2 conf	PPARg SRC1 conf	PPARg SRC3 ag
CCC1=NN2C(=N)/C(=C\c3cccn3-c3cccc(Cl)c3)C(=O)N=C2S1	1886	11.9	1702	27.6*	6.5	1603	7.4	9.7	12.7
Cc1ccnc(NC(=O)CSc2cc(=O)n(C)c3ccccc23)c1	.	74.5*	3578*	95.9*	75.0*	.	41.6*	23.3*	27.5*
CSc1nc(Sc2ccccc2Cl)c2ccccc2n1	.	26.0*	2566*	48.1*	53.6*	.	34.2*	21.9*	24.4*
COc1ccc(CC(=O)NCc2nnc(SCCOc3ccccc3)n2C)cc1	.	18.8*	1523	3.1	10.1	.	3.2	1.5	1.6
COc1ccc(-c2[nH]c3ccccc3c2SCCNC(=O)c2ccccc2)cc1	2021	8.4	1807	4.1	23.8*	2781*	.	.	.
Cc1cc(C)nc(/N=c2/ssnc2Cl)c1	.	8.6	1451	27.9*	-3.5	.	.	.	.
COC(=O)Nc1ccc(S(=O)(=O)N2CCCC(C(=O)NC3CCS(=O)(=O)C3)C2)cc1 (stereo not drawn)	1883	0.0	1522	2.8	4.5	1765	.	.	.
COc1ccccc1-c1n[nH]c(=S)o1	.	36.1*	2562*	58.7*	48.1*	.	45.7*	34.8*	30.5*
Cc1ccc(C(C(=O)NCc2ccco2)N(CCc2ccccc2)C(=O)Cn2nnc3ccccc32)o1 (stereo not drawn)	1885	7.8	1653	32.4*	15.6	1671	11.8	4.7	15.8
S=C(Nc1ccc(Cl)c(Cl)c1)NC1CCCCC1	.	-4.0	1550	-5.9	-1.5	.	.	.	.
Oc1ccc(Br)cc1C=Nc1cccn2cc(-c3ccccc3)nc12	1670	19.0	1895	11.0	22.5*	1820	17.4	16.5	13.7
CCCC(=O)C1=C(O)C(C(=O)OC)C(C)(C)CC1=Nc1ccc(N)cc1 (stereo not drawn)	.	4.7	1498	1.1	1.6	.	.	.	.
Cc1nc(N)nc(N)c1/C=C/C(C)(C)c1ccc(Cl)cc1	1605	-4.3	1422	-3.1	-2.5	1542	.	.	.
Cc1cccc(NC(=O)CNC(=O)COc2ccc(-c3ccc(C#N)cc3)cc2)c1C	2605*	26.7*	1521	7.5	11.9	1717	8.4	7.9	5.0
CCn1c(=O)cc(SCC(=O)NCc2cccnc2)c2ccccc21	.	20.6*	1938	2.3	18.0	.	19.5	13.6	11.5
CCOc1ccc(CCNC(=O)CSc2cc(=O)n(C)c3ccccc23)cc1OCC	2625*	25.7*	2107*	12.1	25.6*	1967	31.0*	18.3	19.0
CC(C)(C)c1ccc(C(=O)NC(=S)NNC(=O)c2cccs2)cc1	2055	8.8	1584	26.0*	14.7	1675	6.8	6.4	8.5
CC(C)(C)c1ccc(OCCCC(=O)N2CCOCC2)cc1	1643	-3.2	1540	0.6	2.4	1487	.	.	.
Cc1ccccc1COC[C@H](CC(C)C)N1CCN(C(=O)c2cccc(C(F)(F)F)c2)CCC1=O	1975	6.4	1575	5.4	6.1	1428	.	.	.
Cc1ccc(N=Cc2sc(O)c3ccccc23)cc1	.	25.1*	1560	19.2	28.8*	.	-3.8	-2.5	-0.5
O=c1[nH]c(S)nc2sc3c(c12)CCCC3	2564*	22.6*	2002*	13.4	29.2*	2183*	17.5	11.0	11.8
Cc1ccc(-c2cc(-c3n[nH]c(=S)o3)c3ccccc3n2)cc1	2257	10.5	1695	9.8	4.5	1989	.	.	.
Cc1ccccc1OCC(=O)NC(=S)Nc1ccc2c3c(cccc13)CC2	.	8.4	1639	14.3	10.7	.	.	.	.
CCOc1ccc(CCNC(=O)CSc2nnnn2C)cc1OCC	1724	3.7	1549	1.6	-5.8	1401	.	.	.
Cc1cc(C)c(NC(=O)CSc2nc3ccc(NC(=O)CSc4nnnn4Cc4ccccc4)cc3s2)c(C)c1	.	9.5	1906	15.2	23.7*	.	8.9	9.6	7.6
SMILES	SRC1 TRFRET art	PPARg SRC1 recr	SRC2 TRFRET art	PPARg SRC3 recr	PPARg SRC2 recr	SRC3 TRFRET art	PPARg SRC2 conf	PPARg SRC1 conf	PPARg SRC3 ag
Cc1ccc2nsnc2c1NS(=O)(=O)c1c(C)ccc2nsnc12	.	4.0	1392	12.4	-3.2	.	.	.	.
COc1cc([N+](=O)[O-])cc2cc(C(=O)N3CCCC3)c(=O)oc12	1700	-4.7	1403	0.2	-8.5	1583	.	.	.
O=C(Nc1cccc(Br)c1)c1ccc(OC2CSC2)cc1	1971	10.3	1600	2.5	5.3	1497	.	.	.
O=C(c1ccccc1)c1sc(N2CCCCCC2)nc1-c1ccccc1	.	19.2*	1948	23.4	7.0	.	15.6	13.3	8.0
CS(=O)(=O)N1CCC(C(=O)Nc2cc(Cl)cc(Cl)c2)CC1	1999	-0.9	1770	1.0	6.9	1524	.	.	.
CCn1c(=O)cc(SCC(=O)N2CCN(C(=O)c3ccco3)CC2)c2ccccc21	.	54.3*	2772*	62.9*	55.5*	.	33.6*	20.8*	23.6
Cc1cc(C)c(C#N)c(SCc2ccc(F)cc2)n1	1966	5.0	1549	3.3	5.8	1600	.	.	.
CCn1c(=O)cc(OCC(=O)Nc2ccc(C)cn2)c2ccccc21	.	-4.8	1467	-4.2	-1.1	.	.	.	.
N#Cc1cc(C(=O)c2cc(Br)ccc2O)cn(Cc2ccccc2)c1=O	2306	31.3*	1955	7.6	14.0	1805	27.3*	23.1*	17.7
CC(=O)c1ccc(N2CCN(C(=O)c3ccc(Cn4c(=S)[nH]c5ccc(N6CCOCC6)cc5c4=O)cc3)CC2)cc1	4282*	39.6*	3627*	34.7*	36.7*	3877*	19.3	14.8	12.2
COc1ccc(OC)c(C(=O)COC(=O)c2cc(C)oc2C)c1	.	1.6	1514	-3.5	-2.1	.	.	.	.

Assay outcomes deposited in PubChem by The Scripps Research Institute Molecular Screening Center.
